{"source": "PubChem BioAssay (EPA / NIEHS)", "note": "The source made the active and inactive calls. Rule for the calls: active = hit-call score of the fitted dose curve at least 0.9, where 1 is the maximum; inactive = score below 0.9."}
{"read-out": "Bcl-2 (BAD) gene, BAD (gene 572)", "assay": "LTEA_HepaRG_BAD: Life Technologies and Expression Analysis (LTEA) Assay for Bcl-2 (BAD) gene using HepaRG (AID 2283469)", "conditions": "mRNA level, 48 h; actives raise or lower the signal", "how_it_was_run": "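Activity values reflect up- or down-regulation of BAD mRNA in human HepaRG hepatic cells treated 48 h in serum-free medium, with eight-point half-log dosing capped at 100 uM and 0.5% DMSO vehicle.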"}
{"molecule": "CC(=O)S[C@H](C(=O)N[C@H]1Cc2ccccc2[C@H]2CCC[C@@H](C(=O)O)N2C1=O)C(C)C", "outcome": "inactive"}
{"molecule": "CC(=O)OCC(COC(C)=O)OC(C)=O", "outcome": "inactive"}
{"molecule": "O=C1O[C@H]([C@H](O)CO)C(O)=C1O", "outcome": "inactive"}
{"molecule": "CC(=O)OC1CC(C)OC(C)O1", "note": "(centres undefined)", "outcome": "inactive"}
{"read-out": "Bcl-2 (BAX) gene, BAX (gene 581)", "assay": "LTEA_HepaRG_BAX: Life Technologies and Expression Analysis (LTEA) Assay for Bcl-2 (BAX) gene using HepaRG (AID 2283470)", "conditions": "mRNA level, 48 h; actives raise or lower the signal", "how_it_was_run": "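qRT-PCR read-out of BAX mRNA, normalized to three housekeeping genes, after 48 h chemical exposure of human HepaRG cells in serum-free induction medium; eight-point half-log series, top 100 uM, 0.5% DMSO vehicle; bidirectional fit versus DMSO.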"}
{"molecule": "CN(C)CCCN1c2ccccc2Sc2ccc(Cl)cc21", "outcome": "inactive"}
{"molecule": "c1ccc2occc2c1", "outcome": "inactive"}
{"molecule": "NC(=Nc1ccccc1)Nc1ccccc1", "outcome": "inactive"}
{"molecule": "CCN(CC)CCOc1ccc(C(=C(Cl)c2ccccc2)c2ccccc2)cc1", "outcome": "inactive"}
{"molecule": "NCCOCCOCCN", "outcome": "inactive"}
{"molecule": "Oc1ccccc1O", "outcome": "inactive"}
{"molecule": "CCc1nc(N)nc(N)c1-c1ccc(Cl)cc1", "outcome": "inactive"}
{"molecule": "Cc1cc(SC2=C(O)C[C@@](CCc3ccc(N)cc3)(C(C)C)OC2=O)c(C(C)(C)C)cc1CO", "outcome": "inactive"}
{"molecule": "CCCCC(CC)CO", "note": "(centres undefined)", "outcome": "inactive"}
{"molecule": "Nc1nc(Cl)nc2c1ncn2[C@H]1C[C@H](O)[C@@H](CO)O1", "AC50": "415 nM (active)"}
{"molecule": "O=C(O)CC(O)(CC(=O)O)C(=O)O", "outcome": "inactive"}
{"molecule": "O=C(NS(=O)(=O)/C=C/c1cccs1)c1ccc(F)cc1Br", "outcome": "inactive"}
{"molecule": "CC(COCC(C)OC(=O)c1ccccc1)OC(=O)c1ccccc1", "note": "(centres undefined)", "outcome": "inactive"}
{"molecule": "Cc1cn([C@H]2C=C[C@@H](CO)O2)c(=O)[nH]c1=O", "outcome": "inactive"}
{"molecule": "C#CC(O)C(CC)CCCC", "note": "(centres undefined)", "outcome": "inactive"}
{"molecule": "CSc1ccc(Oc2ccc(S(N)(=O)=O)cc2CN(C)C)cc1C", "outcome": "inactive"}
{"molecule": "CCCCOC(=O)CCCCC(=O)OCCCC", "outcome": "inactive"}
{"molecule": "N[C@@H](Cc1c[nH]c2ccccc12)C(=O)O", "outcome": "inactive"}
{"molecule": "CCCCC(CC)COP(=O)(OCC(CC)CCCC)OCC(CC)CCCC", "note": "(centres undefined)", "outcome": "inactive"}
{"molecule": "CC(N)=O", "outcome": "inactive"}
{"molecule": "O=C1CCCCC1", "outcome": "inactive"}
{"molecule": "O=NO", "outcome": "inactive"}
{"molecule": "Cc1cc(Cc2ccc(N)c(C)c2)ccc1N", "outcome": "inactive"}
{"molecule": "CCCCCCCCCCCCCCOS(=O)(=O)O", "outcome": "inactive"}
{"molecule": "Nc1nc(=S)c2[nH]cnc2[nH]1", "AC50": "3390 nM (active)"}
{"molecule": "COc1ccc(OC(F)(F)F)cc1CN[C@H]1CCCN[C@H]1c1ccccc1", "outcome": "inactive"}
{"molecule": "CC(=O)S[C@H](C(=O)N[C@H]1Cc2ccccc2[C@H]2CCC[C@@H](C(=O)O)N2C1=O)C(C)C", "outcome": "inactive"}
{"molecule": "CC(=O)OCC(COC(C)=O)OC(C)=O", "outcome": "inactive"}
{"molecule": "O=C1O[C@H]([C@H](O)CO)C(O)=C1O", "outcome": "inactive"}
{"molecule": "CC(=O)OC1CC(C)OC(C)O1", "note": "(centres undefined)", "outcome": "inactive"}
{"read-out": "adenosine kinase (ADK) gene, ADK (gene 132)", "assay": "LTEA_HepaRG_ADK: Life Technologies and Expression Analysis (LTEA) Assay for adenosine kinase (ADK) gene using HepaRG (AID 2283471)", "conditions": "mRNA level, 48 h; actives raise or lower the signal", "how_it_was_run": "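Read-out is ADK transcript level measured by qRT-PCR and normalised to three housekeeping genes. Cells are human HepaRG, dosed for 48 h at up to 100 uM in 0.5% DMSO. Gain or loss of signal is fitted against DMSO controls.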"}
{"molecule": "CN(C)CCCN1c2ccccc2Sc2ccc(Cl)cc21", "AC50": "90.5 µM (active)"}
{"molecule": "c1ccc2occc2c1", "outcome": "inactive"}
{"molecule": "NC(=Nc1ccccc1)Nc1ccccc1", "outcome": "inactive"}
{"molecule": "CCN(CC)CCOc1ccc(C(=C(Cl)c2ccccc2)c2ccccc2)cc1", "outcome": "inactive"}
{"molecule": "NCCOCCOCCN", "outcome": "inactive"}
{"molecule": "Oc1ccccc1O", "outcome": "inactive"}
{"molecule": "CCc1nc(N)nc(N)c1-c1ccc(Cl)cc1", "outcome": "inactive"}
{"molecule": "Cc1cc(SC2=C(O)C[C@@](CCc3ccc(N)cc3)(C(C)C)OC2=O)c(C(C)(C)C)cc1CO", "outcome": "inactive"}
{"molecule": "CCCCC(CC)CO", "note": "(centres undefined)", "outcome": "inactive"}
{"molecule": "Nc1nc(Cl)nc2c1ncn2[C@H]1C[C@H](O)[C@@H](CO)O1", "AC50": "1.05 µM (active)"}
{"molecule": "O=C(O)CC(O)(CC(=O)O)C(=O)O", "outcome": "inactive"}
{"molecule": "O=C(NS(=O)(=O)/C=C/c1cccs1)c1ccc(F)cc1Br", "outcome": "inactive"}
{"molecule": "CC(COCC(C)OC(=O)c1ccccc1)OC(=O)c1ccccc1", "note": "(centres undefined)", "outcome": "inactive"}
{"molecule": "Cc1cn([C@H]2C=C[C@@H](CO)O2)c(=O)[nH]c1=O", "outcome": "inactive"}
{"molecule": "C#CC(O)C(CC)CCCC", "note": "(centres undefined)", "outcome": "inactive"}
{"molecule": "CSc1ccc(Oc2ccc(S(N)(=O)=O)cc2CN(C)C)cc1C", "outcome": "inactive"}
{"molecule": "CCCCOC(=O)CCCCC(=O)OCCCC", "outcome": "inactive"}
{"molecule": "N[C@@H](Cc1c[nH]c2ccccc12)C(=O)O", "outcome": "inactive"}
{"molecule": "CCCCC(CC)COP(=O)(OCC(CC)CCCC)OCC(CC)CCCC", "note": "(centres undefined)", "outcome": "inactive"}
{"molecule": "CC(N)=O", "outcome": "inactive"}
{"molecule": "O=C1CCCCC1", "outcome": "inactive"}
{"molecule": "O=NO", "outcome": "inactive"}
{"molecule": "Cc1cc(Cc2ccc(N)c(C)c2)ccc1N", "outcome": "inactive"}
{"molecule": "CCCCCCCCCCCCCCOS(=O)(=O)O", "outcome": "inactive"}
{"molecule": "Nc1nc(=S)c2[nH]cnc2[nH]1", "outcome": "inactive"}
{"molecule": "COc1ccc(OC(F)(F)F)cc1CN[C@H]1CCCN[C@H]1c1ccccc1", "AC50": "79.3 µM (active)"}
{"molecule": "CC(=O)S[C@H](C(=O)N[C@H]1Cc2ccccc2[C@H]2CCC[C@@H](C(=O)O)N2C1=O)C(C)C", "outcome": "inactive"}
{"molecule": "CC(=O)OCC(COC(C)=O)OC(C)=O", "outcome": "inactive"}
{"molecule": "O=C1O[C@H]([C@H](O)CO)C(O)=C1O", "outcome": "inactive"}
{"molecule": "CC(=O)OC1CC(C)OC(C)O1", "note": "(centres undefined)", "outcome": "inactive"}
{"read-out": "Alpha-fetoprotein (AFP) gene, AFP (gene 174)", "assay": "LTEA_HepaRG_AFP: Life Technologies and Expression Analysis (LTEA) Assay for Alpha-fetoprotein (AFP) gene using HepaRG (AID 2283472);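 for AC50: AFP transcript by TaqMan qRT-PCR normalized to ACTB GAPDH and POLR2A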", "conditions": "mRNA level, 48 h; actives raise or lower the signal", "how_it_was_run": "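qRT-PCR (Fluidigm TaqMan) readout of AFP transcript, normalized to three housekeeping genes, fitted bidirectionally against 0.5% DMSO baseline. HepaRG cells received chemicals for 48 h in serum-free induction medium, top concentration 100 uM, half-log steps.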"}
{"molecule": "CN(C)CCCN1c2ccccc2Sc2ccc(Cl)cc21", "AC50": "26.6 µM (active)"}
{"molecule": "c1ccc2occc2c1", "outcome": "inactive"}
{"molecule": "NC(=Nc1ccccc1)Nc1ccccc1", "AC50": "70.9 µM (active)"}
{"molecule": "CCN(CC)CCOc1ccc(C(=C(Cl)c2ccccc2)c2ccccc2)cc1", "AC50": "17.9 µM (active)"}
{"molecule": "NCCOCCOCCN", "outcome": "inactive"}
{"molecule": "Oc1ccccc1O", "outcome": "inactive"}
{"molecule": "CCc1nc(N)nc(N)c1-c1ccc(Cl)cc1", "AC50": "32.8 µM (active)"}
{"molecule": "Cc1cc(SC2=C(O)C[C@@](CCc3ccc(N)cc3)(C(C)C)OC2=O)c(C(C)(C)C)cc1CO", "outcome": "inactive"}
{"molecule": "CCCCC(CC)CO", "note": "(centres undefined)", "outcome": "inactive"}
{"molecule": "Nc1nc(Cl)nc2c1ncn2[C@H]1C[C@H](O)[C@@H](CO)O1", "AC50": "1.72 µM (active)"}
{"molecule": "O=C(O)CC(O)(CC(=O)O)C(=O)O", "outcome": "inactive"}
{"molecule": "O=C(NS(=O)(=O)/C=C/c1cccs1)c1ccc(F)cc1Br", "AC50": "50 µM (active)"}
{"molecule": "CC(COCC(C)OC(=O)c1ccccc1)OC(=O)c1ccccc1", "note": "(centres undefined)", "outcome": "inactive"}
{"molecule": "Cc1cn([C@H]2C=C[C@@H](CO)O2)c(=O)[nH]c1=O", "outcome": "inactive"}
{"molecule": "C#CC(O)C(CC)CCCC", "note": "(centres undefined)", "outcome": "inactive"}
{"molecule": "CSc1ccc(Oc2ccc(S(N)(=O)=O)cc2CN(C)C)cc1C", "AC50": "75 µM (active)"}
{"molecule": "CCCCOC(=O)CCCCC(=O)OCCCC", "outcome": "inactive"}
{"molecule": "N[C@@H](Cc1c[nH]c2ccccc12)C(=O)O", "outcome": "inactive"}
{"molecule": "CCCCC(CC)COP(=O)(OCC(CC)CCCC)OCC(CC)CCCC", "note": "(centres undefined)", "outcome": "inactive"}
{"molecule": "CC(N)=O", "outcome": "inactive"}
{"molecule": "O=C1CCCCC1", "outcome": "inactive"}
{"molecule": "O=NO", "outcome": "inactive"}
{"molecule": "Cc1cc(Cc2ccc(N)c(C)c2)ccc1N", "outcome": "inactive"}
{"molecule": "CCCCCCCCCCCCCCOS(=O)(=O)O", "AC50": "50 µM (active)"}
{"molecule": "Nc1nc(=S)c2[nH]cnc2[nH]1", "AC50": "6.35 µM (active)"}
{"molecule": "COc1ccc(OC(F)(F)F)cc1CN[C@H]1CCCN[C@H]1c1ccccc1", "AC50": "9.61 µM (active)"}
{"molecule": "CC(=O)S[C@H](C(=O)N[C@H]1Cc2ccccc2[C@H]2CCC[C@@H](C(=O)O)N2C1=O)C(C)C", "outcome": "inactive"}
{"molecule": "CC(=O)OCC(COC(C)=O)OC(C)=O", "outcome": "inactive"}
{"molecule": "O=C1O[C@H]([C@H](O)CO)C(O)=C1O", "outcome": "inactive"}
{"molecule": "CC(=O)OC1CC(C)OC(C)O1", "note": "(centres undefined)", "outcome": "inactive"}
